Laboratory results from PubChem BioAssay (NCATS).
Records with an inconclusive call do not appear. Calls of active or inactive are those of the source. Unless noted, the call rests on the fitted dose curve; in most records, active means well fitted curve in either direction with a large enough effect (not every such curve was filed as active); inconclusive means small, poorly fitted or top-dose-only effect, or another doubt; inactive means flat fitted curve, though single readings scatter.

Columns and labels:
[1] = biological target: Lysosomal acid glucosylceramidase (Homo sapiens) (UniProt P04062); assay: Glucocerebrosidase-p2 (AID 348; in the data active means potency below about 10 µM; further: potency means the concentration at half of the fitted maximal effect); settings: purified GBA, blue fluorogenic substrate, 40 min
Outline: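 Compounds titrated from 0.6 nM upwards against 0.2 nM enzyme in pH 5.9 citric acid/KH2PO4, taurocholate, tween-20; blue fluorogenic substrate 80 uM, 40 min room temperature, stopped and read Ex 365/Em 440 for AC50.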

[2] = AP1 Signaling Pathway (AID 357); settings: ME-180 AP-1-bla reporter, EGF-induced, beta-lactamase ratio, 5 h; at 7.69 µM (top of the series) unless noted;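 further: ME-180 reporter cells stimulated with EGF at its EC50 level; on the % scale 0 is the no-effect control and ±100 the full control effect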
Outline: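 Titration-series screen for positive or negative modulators of EC50 EGF-induced signaling in ME-180 cells carrying an AP-1-driven beta-lactamase reporter. After 5 hours at 37 degrees Celsius, CCF4 460nm/530nm emission ratio gave %Activity; AC50 values derived.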

[3] = biological target: Cytochrome P450 1A2 (Homo sapiens) (UniProt P05177); assay: p450-cyp1a2 (AID 410; calls by dose curve; further: potency means the concentration at half of the fitted maximal effect;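 on activity change, negative = inhibition: -100% = full effect of reference inhibitor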); settings: recombinant CYP1A2, luciferin-ME demethylation, luminescence; series mostly up to 11.4 µM
Outline: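 Human CYP1A2 (20nM) demethylated Luciferin-ME at its Km (100uM) in 100mM KPO4. After 10 min compound preincubation, NADPH regeneration ran the reaction 60 min at room temperature. Luciferin was read by luminescence, normalized to 57 uM furafylline.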

[4] = biological target: Glucocorticoid receptor (Homo sapiens) (UniProt P04150); assay: GR-GFP Redistribution (AID 450;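 active means compounds whose dose series gives a full or clear partial fitted curve of increased nuclear translocation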; further: potency means the concentration at half of the fitted maximal effect); settings: U2OS GR-GFP nuclear translocation, laser cytometry, 2 h
[5] = biological target: Glucocorticoid receptor (Homo sapiens) (UniProt P04150); assay: GR-EFC Redistribution (AID 451; calls by dose curve; further: potency means the concentration at half of the fitted maximal effect); settings: CHO-K1 GR-EFC translocation, beta-gal luminescence, 2 h
Outline: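 CHO-K1 cells expressing nuclear EA and GR-ED fragments of b-gal; compounds titrated up to 46 uM final, 2 h at 37 C. GR nuclear translocation read as complemented b-gal luminescence after 1 h RT detection.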

[6] = biological target: Mitogen-activated protein kinase 10 (Mus musculus) (UniProt Q61831); assay: JNK3 AlphaScreen Assay (AID 530); settings: JNK3 lysate, c-Jun phosphorylation; series mostly up to 11.4 µM;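 further: kinase came from lysate of stimulated human HepG2 cells; signal reports phosphorylation of biotinylated GST-cJun 1-79 at Ser73 with 10 µM ATP; on the % scale 0 is the no-effect control and ±100 the full control effect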
Outline: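 qHTS format: compounds tested as titrations against IL-1beta/TNF-alpha-activated HepG2 lysate JNK3 with biotin-GST-cJun substrate and 10 uM ATP at room temperature. Loss of anti-phospho-cJun AlphaScreen signal indicates inhibition.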

[7] = biological target: 3',5'-cyclic-AMP phosphodiesterase 4B (Homo sapiens) (UniProt Q07343); assay: qHTS Assay for Inhibitors of PDE-IV (AID 607; active means well fitted activation curve with a large enough effect in the main read-out, with a control signal flat, not every such curve was filed as active; further: % of control where 0% means no effect); settings: HEK293 ACTOne CNG channel cells, membrane potential fluorescence; series mostly up to 22.9 µM
Outline: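 Live HEK293 cells with a modified cyclic nucleotide-gated (CNG) channel report intracellular cAMP via membrane-potential dye fluorescence (ex 535/em 590 nm). Endogenous PDE-IV was targeted. Compounds were tested at up to 22.9 uM final; RO 20-1724 100 uM served as control.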

[8] = biological target: Cytochrome P450 3A4 (Homo sapiens) (UniProt P08684); assay: qHTS Assay for Activators of Cytochrome P450 3A4 (AID 885; active means well fitted curve in the direction sought with a large enough effect; an effect the other way counts as inactive or inconclusive; further: nearly all actives have a fitted effect of over 65% in size); settings: recombinant CYP3A4, Luciferin-PPXE luminescence, 60 min; series mostly up to 11.4 µM
Outline: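 Quantitative HTS format: compounds preincubated with 20nM human CYP3A4 and Luciferin-PPXE substrate at KM, reaction started by NADPH regeneration, stopped after 60 min, luciferase luminescence read 20 min later.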

[9] = biological target: Cytochrome P450 2D6 (Homo sapiens) (UniProt P10635); assay: qHTS Assay for Inhibitors and Substrates of Cytochrome P450 2D6 (AID 891; active means well fitted curve in the direction sought with a large enough effect; an effect the other way counts as inactive or inconclusive; further: potency means the concentration at half of the fitted maximal effect; nearly all actives have a fitted effect of over 60% in size); settings: recombinant CYP2D6, luciferin-ME EGE luminescence; series mostly up to 11.4 µM
Outline: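 Human CYP2D6 (5 nM) with 30 uM Luciferin-ME EGE (at Km) in 100 mM KPO4, compound preincubated 10 min, then NADPH regeneration system for 60 min at room temperature. Luciferin read by luminescence; normalized to 1.43 uM quinidine.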

[10] = qHTS Assay for Identification of Small Molecule Agonists for Hypoxia Response Element Signaling Pathway (AID 914; active means well fitted activation curve with a large enough effect in the signal ratio, with a control signal flat, not every such curve was filed as active; the % refers to the signal ratio; further: potency means the concentration at half of the fitted maximal effect); settings: ME-180 HRE-bla reporter, beta-lactamase ratio, CoCl2, 17 h; activation: hits give high values
Outline: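 AC50 values come from titration-series %Activity, taken as the 460/530nm ratio of CCF4 fluorescence (excitation 405nm). CellSensor HRE-bla ME-180 cells were treated 17 hours at 37 C with compound plus an EC50 level of CoCl2.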

[11] = NFAT Signaling Pathway (AID 444); settings: Jurkat NFAT-bla M1, carbachol, beta-lactamase ratio, 5 h; at 7.69 µM (top of the series) unless noted;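 further: carbachol stimulus at about its EC50 of 1 µM final; on the % scale 0 is the no-effect control and ±100 the full control effect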
Outline: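 Jurkat cells with NFAT-driven β-lactamase reporter and co-expressed M1 receptor, stimulated with carbachol (final 1 uM, ~EC50), compound titration, 5 h at 37 °C. CCF4 loaded 1 h at RT; 460/530 nm ratio gave %activity and AC50.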

[12] = Stat Signaling Pathway (AID 446); settings: ME-180 (cervical carcinoma) SIE beta-lactamase reporter, IL-6 stimulated, 5 h; at 7.69 µM (top of the series) unless noted;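 further: ME-180 cervical cancer cells given 40 pM IL-6 alongside compound; SIE-controlled beta-lactamase reporter measured as 460/530 nm FRET emission ratio; on the % scale 0 is the no-effect control and ±100 the full control effect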
Outline: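 IL-6/STAT signaling read in ME-180 cells via an SIE beta-lactamase reporter. Stimulus was 40 pM IL-6 (its AC50) for 5 hrs, so both activation and inhibition register.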

[13] = biological target: ATP-dependent 6-phosphofructokinase (Trypanosoma brucei brucei) (UniProt O15648); assay: qHTS Assay to Find Inhibitors of T. brucei phosphofructokinase: hit validation (AID 492961; active means well fitted curve in the direction sought with a large enough effect; an effect the other way counts as inactive or inconclusive; further: on the % scale 0 is the no-effect control and ±100 the full control effect); settings: T. brucei PFK, ADP-Glo luminescence; series mostly up to 51.4 µM
Outline: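 Luminescence from ADP-Glo reports ADP generated as T. brucei PFK (1.25 nM) phosphorylates 0.5 mM fructose-6-phosphate using 0.1 mM ATP. Reactions ran 45 min at room temperature, pH 8.0.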

[14] = qHTS profiling for inhibitors of Plasmodium falciparum proliferation (AID 504749; active means well fitted curve in the direction sought with a large enough effect; an effect the other way counts as inactive or inconclusive;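 further: 0% = DMSO vehicle and full inhibition = artemisinin control; nearly all actives have a fitted effect of over 60% in size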); settings: P. falciparum in erythrocytes, SYBR Green DNA, 72 h, at 28.7 µM (top of the series)
Outline: (§1)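 Readout was DNA-dye fluorescence from lysed cultures, ex 485/em 535 nm. Parasitized red cells had grown 72 h with compound; data scaled between 0.29 uM artemisinin and DMSO wells and corrected using vehicle-only plates.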

[15] = tested on: AS120; assay: as above; settings: P. falciparum in erythrocytes, SYBR Green DNA, 72 h; series mostly up to 28.7 µM
Outline: as §1

[16] = tested on: ATS189; assay: as above; settings: P. falciparum in erythrocytes, SYBR Green DNA, 72 h; series mostly up to 28.7 µM
Outline: as §1

[17] = tested on: W2; assay: as above; settings: P. falciparum in erythrocytes, SYBR Green DNA, 72 h; series mostly up to 28.7 µM
Outline: as §1

[18] = biological target: Cytochrome P450 3A4 (Homo sapiens) (UniProt P08684); assay: qHTS Assay for Inhibitors and Substrates of Cytochrome P450 3A4 (AID 884; active means well fitted curve in the direction sought with a large enough effect; an effect the other way counts as inactive or inconclusive; further: potency means the concentration at half of the fitted maximal effect; nearly all actives have a fitted effect of over 50% in size); settings: recombinant CYP3A4, Luciferin-PPXE luminescence; series mostly up to 57.1 µM
Outline: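 20 nM human CYP3A4 with 25 uM Luciferin-PPXE (at KM) in 200 mM KPO4, preincubated 10 min with compound; NADPH regeneration started a 60 min RT reaction. Luciferin detected by luminescence, normalized to 57 uM ketoconazole as full inhibition.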

[19] = biological target: Cytochrome P450 2C19 (Homo sapiens) (UniProt P33261); assay: qHTS Assay for Inhibitors and Substrates of Cytochrome P450 2C19 (AID 899; active means well fitted curve in the direction sought with a large enough effect; an effect the other way counts as inactive or inconclusive; further: potency means the concentration at half of the fitted maximal effect; nearly all actives have a fitted effect of over 60% in size); settings: recombinant CYP2C19, luciferin-H EGE luminescence; series mostly up to 11.4 µM
Outline: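 Luminescent read-out of luciferin formed from Luciferin-H EGE (10uM, equal to KM). Enzyme 5nM in 50mM KPO4; compound added, 10 min at 37C, then NADPH regenerating system for 60 min at 37C. Full inhibition defined by 57uM ketoconazole.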

Sequence of Cytochrome P450 1A2 (Homo sapiens) (P05177 whole entry, looked up): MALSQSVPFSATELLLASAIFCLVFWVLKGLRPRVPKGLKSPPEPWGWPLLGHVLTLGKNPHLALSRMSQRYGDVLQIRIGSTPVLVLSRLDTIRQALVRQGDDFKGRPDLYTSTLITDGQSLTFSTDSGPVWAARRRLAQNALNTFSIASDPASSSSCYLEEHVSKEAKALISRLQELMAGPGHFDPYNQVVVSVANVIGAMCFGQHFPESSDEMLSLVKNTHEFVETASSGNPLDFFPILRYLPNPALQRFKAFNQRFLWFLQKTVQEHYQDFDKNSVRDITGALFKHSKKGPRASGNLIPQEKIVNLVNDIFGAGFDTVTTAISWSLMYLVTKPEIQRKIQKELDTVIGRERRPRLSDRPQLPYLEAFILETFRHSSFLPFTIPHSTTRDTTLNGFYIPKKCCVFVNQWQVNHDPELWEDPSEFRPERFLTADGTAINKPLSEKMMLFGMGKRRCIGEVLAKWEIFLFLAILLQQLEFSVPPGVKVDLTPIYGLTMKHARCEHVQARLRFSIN
Sequence of 3',5'-cyclic-AMP phosphodiesterase 4B (Homo sapiens) (Q07343 whole entry, looked up): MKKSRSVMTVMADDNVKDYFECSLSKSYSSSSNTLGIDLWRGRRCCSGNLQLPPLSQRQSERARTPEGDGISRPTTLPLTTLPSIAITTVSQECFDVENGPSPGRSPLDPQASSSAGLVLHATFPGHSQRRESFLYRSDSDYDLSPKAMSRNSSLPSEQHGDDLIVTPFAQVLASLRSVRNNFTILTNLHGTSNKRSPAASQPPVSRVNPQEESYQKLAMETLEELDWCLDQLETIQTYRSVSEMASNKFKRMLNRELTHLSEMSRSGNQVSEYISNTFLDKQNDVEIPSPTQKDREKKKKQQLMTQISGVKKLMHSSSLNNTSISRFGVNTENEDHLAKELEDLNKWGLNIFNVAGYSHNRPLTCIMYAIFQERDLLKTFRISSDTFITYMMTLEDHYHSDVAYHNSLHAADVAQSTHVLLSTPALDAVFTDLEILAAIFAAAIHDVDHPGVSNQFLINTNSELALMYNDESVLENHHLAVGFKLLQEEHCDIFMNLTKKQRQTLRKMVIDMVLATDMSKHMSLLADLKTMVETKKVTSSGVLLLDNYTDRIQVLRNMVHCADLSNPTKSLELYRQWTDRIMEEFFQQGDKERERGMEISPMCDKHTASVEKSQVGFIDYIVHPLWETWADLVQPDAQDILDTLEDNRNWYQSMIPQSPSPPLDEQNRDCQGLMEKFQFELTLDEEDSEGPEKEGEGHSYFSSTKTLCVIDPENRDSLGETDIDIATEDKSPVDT
Sequence of Glucocorticoid receptor (Homo sapiens) (P04150 whole entry, looked up, the tested form may be a part): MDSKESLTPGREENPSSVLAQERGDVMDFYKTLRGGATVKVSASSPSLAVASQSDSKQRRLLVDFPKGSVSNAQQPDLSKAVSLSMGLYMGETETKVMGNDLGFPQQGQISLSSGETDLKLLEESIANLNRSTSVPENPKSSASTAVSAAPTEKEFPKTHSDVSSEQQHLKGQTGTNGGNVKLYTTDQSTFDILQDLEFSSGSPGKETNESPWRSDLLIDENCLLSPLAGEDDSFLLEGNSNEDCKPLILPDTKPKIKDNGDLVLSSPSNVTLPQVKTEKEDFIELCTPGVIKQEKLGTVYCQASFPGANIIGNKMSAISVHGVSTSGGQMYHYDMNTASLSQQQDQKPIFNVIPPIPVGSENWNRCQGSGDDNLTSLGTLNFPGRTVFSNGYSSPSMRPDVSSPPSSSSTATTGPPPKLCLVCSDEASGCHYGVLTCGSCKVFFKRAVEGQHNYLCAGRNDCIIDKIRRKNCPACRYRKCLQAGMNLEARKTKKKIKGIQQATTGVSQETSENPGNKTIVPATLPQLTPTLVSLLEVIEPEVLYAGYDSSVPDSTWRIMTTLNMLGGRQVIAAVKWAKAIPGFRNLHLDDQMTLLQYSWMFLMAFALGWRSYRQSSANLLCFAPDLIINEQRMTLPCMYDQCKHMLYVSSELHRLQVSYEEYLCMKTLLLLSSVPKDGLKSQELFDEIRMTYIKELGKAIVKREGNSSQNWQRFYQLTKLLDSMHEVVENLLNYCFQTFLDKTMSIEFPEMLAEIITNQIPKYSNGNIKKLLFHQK
Sequence of Cytochrome P450 3A4 (Homo sapiens) (P08684 whole entry, looked up): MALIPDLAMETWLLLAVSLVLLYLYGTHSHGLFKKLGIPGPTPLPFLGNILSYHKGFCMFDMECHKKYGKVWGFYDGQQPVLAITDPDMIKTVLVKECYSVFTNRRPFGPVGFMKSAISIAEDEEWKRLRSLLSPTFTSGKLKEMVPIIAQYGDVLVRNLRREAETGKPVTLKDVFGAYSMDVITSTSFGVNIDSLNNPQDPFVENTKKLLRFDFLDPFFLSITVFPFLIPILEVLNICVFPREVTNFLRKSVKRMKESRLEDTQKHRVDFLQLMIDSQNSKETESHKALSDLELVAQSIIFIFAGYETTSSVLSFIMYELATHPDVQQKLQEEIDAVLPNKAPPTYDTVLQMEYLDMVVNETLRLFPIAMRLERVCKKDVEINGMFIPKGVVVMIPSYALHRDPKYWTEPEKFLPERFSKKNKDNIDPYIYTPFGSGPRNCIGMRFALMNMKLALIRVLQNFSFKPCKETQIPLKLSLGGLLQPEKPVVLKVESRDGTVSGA
Sequence of Lysosomal acid glucosylceramidase (Homo sapiens) (P04062 whole entry, looked up): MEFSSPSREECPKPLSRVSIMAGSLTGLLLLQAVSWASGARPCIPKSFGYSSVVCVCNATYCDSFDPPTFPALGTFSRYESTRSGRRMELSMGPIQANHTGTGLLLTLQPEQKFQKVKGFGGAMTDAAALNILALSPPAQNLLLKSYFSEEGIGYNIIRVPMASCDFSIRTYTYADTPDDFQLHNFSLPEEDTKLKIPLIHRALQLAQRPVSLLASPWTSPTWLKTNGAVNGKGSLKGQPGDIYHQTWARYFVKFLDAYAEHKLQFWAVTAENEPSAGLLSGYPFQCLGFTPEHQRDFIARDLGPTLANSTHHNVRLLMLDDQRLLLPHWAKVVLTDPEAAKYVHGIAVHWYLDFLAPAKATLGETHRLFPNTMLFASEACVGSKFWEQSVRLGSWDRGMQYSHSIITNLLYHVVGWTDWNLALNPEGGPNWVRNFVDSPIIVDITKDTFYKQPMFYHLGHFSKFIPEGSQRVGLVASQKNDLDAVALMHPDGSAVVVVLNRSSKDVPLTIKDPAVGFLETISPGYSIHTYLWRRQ
Sequence of Cytochrome P450 2D6 (Homo sapiens) (P10635 whole entry, looked up): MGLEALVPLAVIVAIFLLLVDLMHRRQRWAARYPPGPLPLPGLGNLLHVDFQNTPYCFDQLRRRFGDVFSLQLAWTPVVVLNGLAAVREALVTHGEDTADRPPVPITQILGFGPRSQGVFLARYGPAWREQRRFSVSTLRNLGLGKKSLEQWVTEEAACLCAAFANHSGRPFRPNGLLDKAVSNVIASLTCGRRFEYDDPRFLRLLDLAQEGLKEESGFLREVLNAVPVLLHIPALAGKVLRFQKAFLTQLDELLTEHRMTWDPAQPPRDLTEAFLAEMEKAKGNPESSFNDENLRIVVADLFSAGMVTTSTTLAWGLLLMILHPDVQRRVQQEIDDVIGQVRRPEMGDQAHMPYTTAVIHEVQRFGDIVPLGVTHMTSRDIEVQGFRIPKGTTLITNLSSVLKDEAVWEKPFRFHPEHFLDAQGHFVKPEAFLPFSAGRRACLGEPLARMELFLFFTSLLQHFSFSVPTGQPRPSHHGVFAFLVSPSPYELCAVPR
Sequence of Cytochrome P450 2C19 (Homo sapiens) (P33261 whole entry, looked up): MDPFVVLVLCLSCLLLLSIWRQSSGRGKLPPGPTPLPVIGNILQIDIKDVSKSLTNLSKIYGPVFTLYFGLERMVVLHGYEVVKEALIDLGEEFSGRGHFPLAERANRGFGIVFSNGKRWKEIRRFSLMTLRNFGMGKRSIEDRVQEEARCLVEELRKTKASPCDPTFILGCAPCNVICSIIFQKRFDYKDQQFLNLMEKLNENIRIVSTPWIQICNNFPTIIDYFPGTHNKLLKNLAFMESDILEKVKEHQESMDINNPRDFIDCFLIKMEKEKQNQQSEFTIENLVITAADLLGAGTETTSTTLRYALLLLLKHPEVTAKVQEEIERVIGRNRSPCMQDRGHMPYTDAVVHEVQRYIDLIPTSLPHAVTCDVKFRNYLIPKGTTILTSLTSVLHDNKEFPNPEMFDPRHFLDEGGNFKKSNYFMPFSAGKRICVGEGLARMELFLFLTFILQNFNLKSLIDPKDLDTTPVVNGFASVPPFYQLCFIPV
Sequence of ATP-dependent 6-phosphofructokinase (Trypanosoma brucei brucei) (O15648 whole entry, looked up): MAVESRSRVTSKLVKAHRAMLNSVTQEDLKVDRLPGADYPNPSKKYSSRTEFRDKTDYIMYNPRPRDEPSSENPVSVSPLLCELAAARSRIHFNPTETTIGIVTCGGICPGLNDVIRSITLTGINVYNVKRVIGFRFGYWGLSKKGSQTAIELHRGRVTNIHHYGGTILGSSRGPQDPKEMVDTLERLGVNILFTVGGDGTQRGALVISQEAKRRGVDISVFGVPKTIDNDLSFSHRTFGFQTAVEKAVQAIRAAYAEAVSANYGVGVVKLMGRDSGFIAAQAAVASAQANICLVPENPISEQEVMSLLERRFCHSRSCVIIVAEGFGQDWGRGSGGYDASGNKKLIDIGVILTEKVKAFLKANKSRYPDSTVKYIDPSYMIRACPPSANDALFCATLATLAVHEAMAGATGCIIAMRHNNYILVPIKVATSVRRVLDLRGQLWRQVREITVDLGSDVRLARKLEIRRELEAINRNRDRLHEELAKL

O=C(O)[C@@H]1[C@H](C(=O)O)[C@H]2C(=O)C=C[C@H]1N2Cc1ccccc1
inactive: Potency [1] > 11.4 µM | activity change, negative = inhibition [2] -5.73% | activity change, negative = inhibition [3] -3.9% [at 2.29 µM] | Potency [4] > 46 µM | Potency [5] > 9.22 µM | Potency [6] | Potency [7]

O=[N+]([O-])c1cccc(/C=N\Nc2ccc3ccccc3n2)c1O
active: Potency [3] 0.794 µM | Potency [9] 3.16 µM
inactive: Potency [1] > 11.4 µM | activity change, negative = inhibition [2] -13.9% | Potency [4] > 46 µM | Potency [5] > 9.22 µM | Potency [6] | Potency [7] | Potency [8]

CN1CCN(c2ncc3nc(-c4cccs4)c(=O)n(C[C@H]4CCCO4)c3n2)CC1
active: Potency [3] 12.6 µM | Potency [10] 3.16 µM
inactive: Potency [1] > 11.4 µM | activity change, negative = inhibition [2] 19.1% | Potency [4] > 9.22 µM | Potency [5] > 46 µM | Potency [6] | Potency [8]

COc1ccc(Oc2ncc3nc(C)c(=O)n(Cc4ccc(F)cc4)c3n2)cc1
inactive: Potency [1] > 11.4 µM | activity change, negative = inhibition [2] -26.5% | activity change, negative = inhibition [11] -3.9% | activity, negative = inhibition [12] -12.2% | Potency [4] > 9.22 µM | Potency [5] > 46 µM | Potency [6]

C[C@H](CCC(=O)O)[C@H]1CC[C@@H]2[C@H]3[C@@H](C[C@@H](O)[C@]21C)[C@]1(C)CC[C@H](O)C[C@@H]1C[C@@H]3O
inactive: Potency [1] > 11.4 µM | activity change, negative = inhibition [2] 1.25% | activity change, negative = inhibition [11] 14.6% | activity, negative = inhibition [12] 13% | Potency [4] > 46 µM | Potency [5] > 9.22 µM | Potency [6] | Potency [7] | outcome [13] | activity, negative = inhibition ([14]; parasite line A) -6.11% | activity, negative = inhibition ([14]; parasite line B) -10.8% | Potency [15] | Potency [16] | Potency [17]

CC(C)c1cc(C(F)(F)F)nc(NNc2nc(C(C)C)cc(C(F)(F)F)n2)n1
active: Potency [18] 3.16 µM | Potency [9] 0.126 µM | Potency [19] 2.51 µM
inactive: Potency [1] > 11.4 µM | activity change, negative = inhibition [2] -11.8% | Potency [3] | Potency [4] > 46 µM | Potency [5] > 9.22 µM | Potency [6] | Potency [7] | Potency [8]

O=C(c1cc(C(F)(F)F)cc(C(F)(F)F)c1)N1CCC[C@@]2(CCN(Cc3ccccc3)C2)C1
active: Potency [3] 25.1 µM | Potency [18] 5.01 µM
inactive: Potency [1] > 11.4 µM | activity change, negative = inhibition [2] 2.92% | activity, negative = inhibition [12] 7.65% | Potency [5] > 46 µM | Potency [6] | Potency [7] | Potency [8]
